Screening data from PubChem.
Tau ThT inhib = tau fibrillization inhibition (ThT binding). Potency, µM (highest dose often 57.4 µM), without a hit: at the top dose activity, negative = inhibition, actives largely listed as inhibitors. AID 1460. 270,000 tested, 2.1% active. recombinant tau K18 P301L, heparin-induced fibrillization, ThT fluorescence; note: potency is the fitted concentration of half-maximal effect; nearly all actives have a fitted effect of over 55% in size
Target sequence (P10636 561-689 P618L limits assumed): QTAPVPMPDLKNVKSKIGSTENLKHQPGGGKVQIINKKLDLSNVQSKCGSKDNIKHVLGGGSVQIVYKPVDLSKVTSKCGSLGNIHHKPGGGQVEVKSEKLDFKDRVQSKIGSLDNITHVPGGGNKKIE
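K18 P301L tau (15 uM + 0.24 uM Alexa 594-tagged), heparin 20 uM, NaOAc pH 7, 6 h 37 C; ThT 30 uM, 1 h RT, ex 450/em 510 nm.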
Tau fluor cs = counter-screen for tau fibril formation inhibitors; AID 1463; 280,000 tested, 0.93% active; Potency, µM (doses to about 57.7 µM), inactives show at the top dose activity change, negative = decrease; tau K18 P301L Alexa594 fluorescence, heparin fibrillization; note: potency is the fitted concentration of half-maximal effect; nearly all actives have a fitted effect of over 55% in size
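Human K18 P301L tau (15 uM unlabeled plus 0.24 uM Alexa 594-labeled, final) in 100 mM sodium acetate pH 7 was mixed with compound and 20 uM heparin and incubated 6 hr at 37 C.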
Tau fibril FP = tau fibrillization inhibition (FP). 280,000 tested, 0.39% active. K18 P301L tau heparin fibrillization, Alexa594 FP, 6 h. Potency, µM (doses to about 57.7 µM), inactives show at the top dose activity, negative = inhibition, usual class: inhibitors; note: potency is the fitted concentration of half-maximal effect; nearly all actives have a fitted effect of over 55% in size
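Heparin (20 uM) drove fibril formation of recombinant tau K18 P301L, 15 uM unlabeled with 0.24 uM Alexa 594 label, for 6 hr at 37 C in 100 mM sodium acetate pH 7. Fluorescence polarization (555/632 nm) read 1 hr after 30 uM ThT.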
Coupling enz = inhibits coupling enzyme system, counter-screen for aldolase hits; AID 2472; activity change, negative = inhibition, % at 58.2 µM, hits read low; coupling enzyme system counterscreen, AmpLite Red fluorescence; 290,000 tested, 0.67% active; in the data active = activity change below about -30%
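First, compound is pin-transferred into glyceraldehyde-3-phosphate coupling-enzyme reagent at 57.5 uM final and held 10 min at RT. Next, substrate, coupling system and AmpLite Red are added. After 20 min RT, fluorescence (525/598 nm) is read.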
Sfp PPTase inh = Sfp phosphopantetheinyl transferase inhibition | Q9F4F7 | Biochemical Sfp PPTase activity, qHTS | Potency, µM, inactives show largest response in the series, negative = inhibition, actives largely listed as inhibitors | 310,000 tested, 3.5% active | AID 1490;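 note: the enzyme is Sfp with the accession as filed and its product quenches rhodamine fluorescence; potency is the fitted concentration of half-maximal effect; 0% = enzyme reaction without inhibitor and -100% = no enzyme wells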
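Fluorescence-quenching assay: 15 nM Sfp-PPTase preincubated 15 min at room temperature with compound, then 5 uM rhodamine-CoA and 12.5 uM BHQ-2-labelled YbbR peptide added. Fluorescence (ex 525/em 598 nm) read at start and after 30 min; difference gives rate.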
* hit, by the source's call; ? = inconclusive; nt = no result shown; [ ] = another dose, or the depositor's remark. Sampled rows, rich in hits. Any-hit rate of the full collection: about 5.2%. Unless noted, calls come from the whole dose curve; as a rule, active = well fitted curve in the direction sought with a large enough effect; inconclusive = small, poorly fitted or top-dose-only effect, or another doubt; inactive = no such curve, though single readings can be large; an effect the other way counts as inactive or inconclusive. Unless noted, % is set by controls: 0 for no effect and ±100 for the full control effect.

SMILES	Tau ThT inhib	Tau fluor cs	Tau fibril FP	Coupling enz	Sfp PPTase inh
CC(C)(C)c1ccc(C2Sc3ccccc3NC3=C2C(=O)c2ccccc23)cc1 (stereo not given)	-11%	5.6µM*[quencher]	?	nt	nt
Cc1cccc(CN2CCN(C(C)C(=O)NC(C)c3ccccc3)CC2)c1 (stereo not given)	nt	nt	nt	0	63µM*
Clc1ccc(-c2ccc(/C=N/Nc3nncc(-c4ccccc4)n3)o2)cc1	2.2µM*	-27%	-3%	-4	-7%
COc1cccc(C(=O)NC(=S)Nc2ccc(Cl)cc2C(=O)O)c1	-4%	-5%	-4%	-1	50µM*
COc1ccccc1-c1ccc2ncnc(NCCNC(C)=O)c2c1	nt	nt	nt	-2	13%
Oc1ccc(/C=N/N2CCN(C3c4ccccc4-c4ccccc43)CC2)cc1O	?	13µM*[quencher]	?	8	56µM*
CC1=NOC(=O)/C1=C\c1ccc(-c2cccc(Cl)c2)o1	16µM*	?	3%	4	20µM*
Cc1cccc(S(=O)(=O)Nc2ccc(C)c3c2OC(C)(C)C3)c1	-11%	-17%	-2%	-44*	?
CN(C)c1ccc(N=Nc2ccccc2C(=O)OCC(=O)NC2CCCC2)cc1	6.3µM*	?	-3%	2	-15%
CCCC(=O)Nc1cc(C)c(NC(=O)c2ccccn2)cn1	-6%	-10%	-4%	0	?
COc1cccc(CN2CCN(C3CSCCSC3)CC2CCO)c1 (stereo not given)	8%	4%	5%	-32*	-11%
CCCn1c(N)c(C(=S)NC(=O)C2CC2)c(=O)n(C)c1=O	-11%	-1%	3%	-9	50µM*
Clc1cccc(Cl)c1CNc1ccc(N2CCCC2)cc1	7.9µM*	?	?	-14	?
Cc1cc(C)c2nc(NNC(=O)c3cc(=O)c4ccccc4o3)sc2c1	5µM*	?	-10%	-10	18µM*
COC(=O)COc1ccc(C(C2C(=O)CC(C)(C)CC2=O)C2C(=O)CC(C)(C)CC2=O)cc1	nt	nt	nt	2	56µM*
CC(C)COc1ccc(C(=O)N2CCCCC2CCN2CCCCC2)cc1 (stereo not given)	0%	0%	1%	nt	nt
O=C(Nc1ncnc2c1ncn2[C@@H]1O[C@@H]2COP(=O)(O)O[C@H]2[C@H]1O)c1ccccc1	nt	nt	nt	-1	2%
Oc1ccc(Nc2ncnc3c2oc2ccccc23)cc1	nt	nt	nt	2	-11%
CN1CCc2c(sc(/N=C/c3c[nH]c4ccccc34)c2C#N)C1	14µM*	?	?	-30	?
CC(=O)Nc1ccc(S(=O)(=O)Oc2ccc(C(=S)N3CCC(O)CC3)cc2)cc1	2%	-4%	-9%	8	56µM*
CCOC(=O)C1=C(Cc2ccc(F)cc2)C(=O)c2ccccc2C1=O	10µM*	?	16µM*	-57*	8.9µM*
Cn1cc(-c2nc3cnc(Oc4ccccc4)nc3n(Cc3cccs3)c2=O)c2ccccc21	nt	nt	nt	3	26%
Cc1cc2cc(CN(Cc3nnnn3C3CCCCC3)CC3CCCO3)c(=O)[nH]c2cc1C (stereo not given)	0%	9%	1%	-6	50µM*
Cc1cc(O)ccc1Nc1nc(-c2sc(N)nc2C)cs1	13µM*	?	?	5	-3%
CN(Cc1ccccc1)c1nc2c(S(=O)(=O)c3cccc(Cl)c3)nnn2c2ccsc12	-2%	-17%	-13%	nt	nt
SMILES	Tau ThT inhib	Tau fluor cs	Tau fibril FP	Coupling enz	Sfp PPTase inh
C/C(Cn1cnc([N+](=O)[O-])n1)=N\NC(=O)c1ccccc1	-2%	5%	10%	-6	-8%
Cc1ccc2oc(-c3ccc(Cl)c(NC(=O)c4cc5ccccc5o4)c3)nc2c1	-3%	3%	2%	nt	nt
Cc1ccc(CN(Cc2cccn2-c2nnc(N3CCCC3=O)s2)C(=O)Nc2ccccc2Cl)cc1	-8%	-11%	2%	nt	nt
COc1ccc(-c2cc(C3C4C=CCC(C)C4C(=O)N3Cc3ccccc3)ccc2F)cc1 (stereo not given)	nt	nt	nt	-3	-19%
COc1cccc(C(=O)NC(=S)Nc2ccc(N3CCCC3)cc2)c1	11µM*	?	11%	1	-4%
CN(C)c1ccc(NC(=O)Cn2c(=O)n(Cc3ccccc3)c(=O)c3ccccc32)cc1	?	18µM*[quencher]	4%	-1	-13%
CC(C)(C)Nc1c(-c2ccc(O)cc2)nc2ccc(Cl)cn12	?	-10%	-10%	-2	63µM*
